Sampled rows, rich in hits. Any-hit rate of the full collection: about 12%.
G9a block – inhibitors of human histone lysine methyltransferase G9a; Potency, µM (titrated, usually from 102 µM), actives largely listed as inhibitors; 8.8% of 350,000 active; G9a H3K9 monomethylation, AlphaScreen, 2 h; Q96KQ7; AID 504332; further: nearly all actives have a fitted effect of over 75% in size
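Methyltransferase reactions run at room temperature for 2 h (20 nM enzyme, 500 nM biotin-H3K9 peptide, 20 uM SAM) after a 15 min compound preincubation; product detected by AlphaScreen beads and anti-H3K9me1 antibody.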
HP1b binding inh – inhibitors of HP1-beta chromodomain binding to methylated histone tails; Potency, µM (doses to about 114 µM), actives largely listed as inhibitors; P83916; AlphaScreen HP1-beta / biotin-H3K9me3 peptide binding; 0.56% of 390,000 active; further: nearly all actives have a fitted effect of over 70% in size
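AlphaScreen: HP1-beta (50 nM) preformed 30 min with biotin-H3(1-18)K9me3 peptide (50 nM) in PBS pH 7.4, 0.01% Tween-20. Compound added for 30 min at RT, then streptavidin donor/nickel chelate acceptor beads (10 ug/mL) for 30 min.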
Sfp inh – blocks B. subtilis Sfp PPTase activity; Q9F4F7; Biochemical Sfp PPTase activity, qHTS; Potency, µM, hits mostly inhibitors; 3.5% of 310,000 active; AID 1490;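 further: the enzyme is Sfp with the accession as filed and its product quenches rhodamine fluorescence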
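Reaction rates are the 30-min fluorescence difference (ex 525, em 598 nm) in wells containing 15 nM Sfp, 5 uM rhodamine-CoA and 12.5 uM BHQ-2-YbbR at pH 7.6 with 10 mM MgCl2.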
BAZ2B inh – inhibitors of human BAZ2B bromodomain. AID 504333. AlphaScreen BAZ2B-H3K14Ac peptide displacement. 4.4% of 360,000 active. Q9UIF8. Potency, µM (doses to about 114 µM), hits mostly inhibitors; further: nearly all actives have a fitted effect of over 60% in size
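BAZ2B (50 nM) with biotin-H3(5-23)K14Ac peptide (50 nM) in PBS pH 7.4, 0.01% Tween-20, preformed 30 min, then compound 30 min at room temperature; top concentration 110uM. AlphaScreen streptavidin donor/nickel chelate acceptor beads (10 ug/mL final), 20 min dark, signal read.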
JMJD2A Tudor – JMJD2A Tudor domain (human) inhibition; 4.4% of 390,000 active; AlphaScreen JMJD2A-Tudor / H3K4me3 peptide binding; Potency, µM (highest dose often 114 µM), usual class: inhibitors; further: nearly all actives have a fitted effect of over 50% in size
Of the large screens only hits and unclear results are named; the others gave an inactive call. The call rests on the fitted dose curve; in most records, active means well fitted curve in the direction sought with a large enough effect; inconclusive means small, poorly fitted or top-dose-only effect, or another doubt; inactive means no such curve, though single readings can be large; an effect the other way counts as inactive or inconclusive.

Cc1ccccc1C1=Nn2c(nnc2-c2ccco2)SC1	G9a block 28.2µM, Sfp inh inconclusive
Cc1ccc(NC(=O)C(C)SCc2ccccc2)cc1 (stereo not given)	none
Nn1c(=O)c2ccccc2n2c(SCc3ccccc3)nnc12	none
O=C(Nc1sc2c(c1C(=O)O)CCCC2)c1ccc(Cl)cc1	none
CCOCCCNC(=O)C(=O)Nc1c2c(nn1-c1ccccc1)CSC2	none (no result: Sfp inh)
COc1ccc(CCNC(=O)CCc2c(C)c3ccc(O)c(C)c3oc2=O)cc1	none (no result: Sfp inh)
CN(C)C1=NCCN1CC1CCCC1	none (no result: Sfp inh)
Cc1nc2nc(CNC(=O)OC(C)(C)C)nn2c(C)c1CCC(=O)Nc1ccc2c(c1)OCO2	BAZ2B inh inconclusive (no result: G9a block)
O=C(CN(CC1CCCO1)C(=O)CNS(=O)(=O)c1ccc(F)cc1)NCc1ccccc1 (stereo not given)	none
OC1(c2ccc3ccccc3c2)CCN(Cc2ccccc2)C1 (stereo not given)	Sfp inh 89µM
COc1ccc(C(C)C)cc1S(=O)(=O)NCc1ccccn1	JMJD2A Tudor 2.2µM
COC(=O)c1sc2nc3c(cc2c1N)CCCC3	none
COc1ccc(C(=O)/C=C/c2cn(CC(O)CN(CC(C)C)CC(C)C)c3ccccc23)cc1OC (stereo not given)	none (no result: Sfp inh)
COc1ccc(/C=C/C(=O)Nc2ccccc2C(=O)O)cc1	none
O=C(CSc1nc2ccccc2[nH]1)N1CCN(c2ccccc2)CC1	G9a block inconclusive
Cc1cccc(NC(=O)CN2C(=O)N/C(=C/c3ccc(C)o3)C2=O)c1	G9a block 35.5µM, Sfp inh 11.2µM, JMJD2A Tudor 79.4µM
COc1ccc(C2=NOC(C(=O)NCCCn3ccnc3)C2)cc1 (stereo not given)	none
CCCN(CCC)CCCNC(=S)Nc1ccc2nc(N3CCN(C)CC3)cc(C)c2c1	G9a block 39.8µM
O=C(Nc1ccccc1C(=O)N1CCCCC1)c1cccs1	none (no result: G9a block)
CCN(CC)S(=O)(=O)c1ccc(C(=O)N2CCN=C2SC)cc1	none
Cc1cccc(OCC(=O)NC(=S)N2CCCc3ccccc32)c1	G9a block 11.2µM, HP1b binding inh inconclusive, Sfp inh 79.4µM, BAZ2B inh 44.7µM, JMJD2A Tudor 50.1µM
CCn1c(SCC(=O)c2cc(OC)ccc2OC)nc2c1c(=O)n(C)c(=O)n2C	none (no result: HP1b binding inh, JMJD2A Tudor)
O=C(CN1C(=O)NC2(CCCCC2)C1=O)N1CCN(S(=O)(=O)c2ccc(Cl)s2)CC1	G9a block 17.8µM (no result: Sfp inh)
O=C(ONc1ccc(N=NC(=O)c2ccccc2O)cc1)c1ccccc1	G9a block inconclusive, BAZ2B inh 10µM, JMJD2A Tudor inconclusive
COc1cccc(C(=O)C(C#N)=C(SC)SC)c1	G9a block 40µM, Sfp inh 4µM
Cc1cccc(N2CCN(c3ncnc4c3cnn4-c3ccc(Cl)cc3)CC2C)c1 (stereo not given)	none (no result: Sfp inh)
COc1ccc(-n2c(O)c(/C=N/NS(=O)(=O)c3ccc(C)c([N+](=O)[O-])c3)c3ccccc3c2=O)cc1OC	HP1b binding inh inconclusive, BAZ2B inh 50µM, JMJD2A Tudor 40µM
CCOc1cc(/C=C2\CCC/C(=C\c3cc(Cl)c(O)c(OCC)c3)C2=O)cc(Cl)c1O	none
CC1CCC/C(=N\Nc2ccc(Cl)c(C(=O)O)c2)C1 (stereo not given)	G9a block 7.9µM, JMJD2A Tudor 79µM
CCn1c(C)[n+](Cc2ccccc2)c2ccc(C(=O)OC)cc21	G9a block 32µM (no result: BAZ2B inh)
Nc1cc(=O)[nH]c(=O)n1Cc1ccco1	none
Cc1ccc(C(=O)CNc2ccc(Cl)cc2)cc1	G9a block inconclusive, BAZ2B inh inconclusive
CS(=O)(=O)N1CCC(C(=O)O)CC1	BAZ2B inh 5.6µM
C/C(CCC(C)C)=N\NS(=O)(=O)c1ccc(C)c([N+](=O)[O-])c1	G9a block 13µM
CC(Cc1nnc(N)s1)c1ccccc1 (stereo not given)	G9a block 32µM, Sfp inh 50µM
COc1ccc2c(c1OC)C(=O)N1N=C(c3ccc(-c4ccccc4)cc3)CC21 (stereo not given)	none
Cc1oc(-c2ccccc2)cc1C(=O)Nc1cccc(/C=C\C(=O)O)c1	G9a block 45µM
CSCC[C@H](NC(=O)OC(C)(C)C)c1nnc(SCC=C(C)C)o1	G9a block 50µM
N#CC1=C(N)C2=CCCC[C@H]2[C@H](c2ccccc2)C1(C#N)C#N	G9a block inconclusive
c1cncc(CNc2cc(-c3ccoc3)ncn2)c1	Sfp inh 56.2µM (no result: HP1b binding inh, BAZ2B inh, JMJD2A Tudor)
O=c1cc(OCc2ccccc2)cc[nH]1	G9a block inconclusive, HP1b binding inh 8.91µM, BAZ2B inh 2.82µM, JMJD2A Tudor 11.2µM (no result: Sfp inh)
COC(=O)N/N=C/c1ccc([N+](=O)[O-])o1	none
CNC(=O)c1[nH]cnc1C(=O)Nc1ccc(OC)cc1	BAZ2B inh 79.4µM (no result: G9a block)
S=c1[nH]nc(Cc2noc3ccccc23)n1-c1ccc(Cl)cc1	G9a block 1.4µM, JMJD2A Tudor inconclusive
COC(=O)n1c(=S)oc2cc(Cl)ccc21	G9a block 2.51µM, Sfp inh 25.1µM (no result: HP1b binding inh, JMJD2A Tudor)
Cc1c(CCO)c(=O)oc2n[nH]c(-c3ccccc3)c12	none
O=C(N/N=C/c1ccc(-c2cccc([N+](=O)[O-])c2)o1)c1cccs1	none
N#Cc1nn(-c2ccccc2)nc1N1CCCCC1	none
CN(C)CCC(=O)c1ccc(Cl)cc1	G9a block 6.31µM
Cc1cccc(NC(=O)CN2C(=O)S/C(=C\c3ccc(-c4cccc(C(=O)O)c4C)o3)C2=O)c1	G9a block 13µM, HP1b binding inh inconclusive, BAZ2B inh inconclusive, JMJD2A Tudor 79µM
Cc1ccc(/C=C(\C#N)C(=O)Nc2cccc(Cl)c2)o1	none (no result: Sfp inh)
COc1ccc([N+](=O)[O-])cc1NC(=O)CC1SC(=Nc2cccc(C)c2C)N(/N=C/c2cccc(OC)c2OC)C1=O (stereo not given)	G9a block 35µM
COC(=O)c1sc(C(=O)OC)c(C(=O)OC)c1C(=O)OC	G9a block inconclusive
